Screening data from PubChem BioAssay.
Y pestis TopoI: blocks Yersinia pestis topoisomerase I activity; Y. pestis Topo-I cleavage product accumulation, plate reader; 360,000 tested, 0.064% active; activity, % at 10 µM; in the data active means activity above about 50%, passing the limit was not always enough; inconclusive means no clear call, values can overlap the other calls
BH1578 lux ind: quorum light induction in luxS cqsA deficient V. cholerae. V. cholerae BH1578 lux reporter, luminescence, 6 h. activation, % at 18.7 µM. 350,000 tested, 0.16% active. AID 588436; in the data active means activation mostly above about 9.7%, no sharp cut-off; inconclusive means no clear call, values can overlap the other calls; inactive means mostly below about 3.7%
TcdB inh: blocks C. difficile toxin B glycohydrolase activity | P18177 | 350,000 tested, 0.24% active | inhibition, % at 9.99 µM | TcdB glycohydrolase enzymatic assay, plate reader | AID 652162; in the data active means inhibition above about 10%
FadD28 FP inh: inhibitors of Mycobacterium tuberculosis FadD28 bisubstrate binding; FadD28 bisubstrate probe binding, fluorescence polarization; inhibition, % at 12.5 µM; 360,000 tested, 0.22% active; AID 588549; in the data active means inhibition above about 8.5%, passing the limit was not always enough; inconclusive means no clear call, values can overlap the other calls
Mtb BioA inh: blocks M. tuberculosis BioA enzyme activity; purified M. tuberculosis BioA enzyme, plate reader; inhibition, % at 9.99 µM; 360,000 tested, 0.096% active; in the data active means inhibition above about 40%; inconclusive means no clear call, values can overlap the other calls
Each line names hits and unclear results; the compound was inactive in the other large screens. Only some compounds are listed: those with a hit (about 0.61% of all), similar ones and a draw of the others.

COc1ccc([N+](=O)[O-])cc1NC(=O)CCN1CCN(CCO)CC1	Mtb BioA inh 45.4
C[C@@H](O)C#Cc1ccc([C@H]2[C@H](CO)N3CCCCN(S(=O)(=O)c4ccccc4)C[C@@H]23)cc1	none (no result: Y pestis TopoI, BH1578 lux ind, FadD28 FP inh)
COc1cccc(C(=O)C2CCCN(Cc3ccc4nsnc4c3)C2)c1 (stereo not given)	none
Cc1ccccc1C(=O)Nc1cccc(NC(=S)NC(=O)c2cccs2)c1	BH1578 lux ind active (no result: TcdB inh)
CSC(=NS(=O)(=O)c1ccc(N)cc1)NS(=O)(=O)c1cccs1	FadD28 FP inh 17.2 (no result: Mtb BioA inh)
CC(C)OC(=O)C(C)(C)Oc1ccc(C(=O)c2ccc(Cl)cc2)cc1	Y pestis TopoI 52.8
COc1ccc(S(=O)(=O)N2CCOCC2)cc1NC(=O)CSc1ccccc1	none
O=C(NCc1cccc(CNC(=O)C(=O)NCC2CCCO2)c1)C(=O)NCC1CCCO1 (stereo not given)	BH1578 lux ind 227.4 (no result: Mtb BioA inh)
C/C(CCc1ccccc1)=N\NC(=O)C1C2CCCCC21 (stereo not given)	TcdB inh 11 (no result: Mtb BioA inh)
Cc1nc2ccccn2c1-c1ccnn1S(=O)(=O)c1ccc(F)cc1	TcdB inh 15
Cc1ccc(-c2c(C(=O)N/N=C/c3ccc4c(c3)OCO4)nnn2-c2nonc2N)cc1	Y pestis TopoI 57.9
C[C@H]1CN([C@@H](C)CO)C(=O)c2cc(Br)cnc2O[C@@H]1CN(C)C(=O)C1CC1	none (no result: Y pestis TopoI, BH1578 lux ind, TcdB inh, FadD28 FP inh)
O=C(C[C@H]1CC[C@@H](NC(=O)Nc2ccc(C(F)(F)F)cc2)[C@H](CO)O1)NCc1ccccn1	none (no result: Y pestis TopoI, BH1578 lux ind, FadD28 FP inh)
Cc1ccc(NC(=O)CN2C(=O)N/C(=C/c3cc(C)n(-c4ccc(C(=O)O)cc4)c3C)C2=O)cc1	FadD28 FP inh 52.5 (no result: Mtb BioA inh)
C=CCOc1c(Br)cc(/C=C2\SC(=Nc3ccccc3)NC2=O)cc1OC	Y pestis TopoI 57.5
Cc1cc(N2C(=O)C(O)=C(C(=O)c3cc4ccccc4o3)C2c2ccc([N+](=O)[O-])cc2)no1 (stereo not given)	none
CC=Cc1ccc2n(c1=O)C[C@H]1[C@H](CO)[C@@H](C(=O)Nc3ccccc3)N(CC3CCCC3)[C@@H]21 (mixture of isomers)	none (no result: Y pestis TopoI, BH1578 lux ind, FadD28 FP inh)
O=C(N1CCOCC1)C12CC3CC(C1)CC(C(=O)N1CCOCC1)(C3)C2	BH1578 lux ind 5.6 (no result: TcdB inh)
CCn1nc([N+](=O)[O-])c(C(C#N)c2nc3cc(C(F)(F)F)ccc3s2)c(Cl)c1=O (stereo not given)	FadD28 FP inh 45.4 (no result: TcdB inh)
CCCCc1[nH]c(=O)c(C#N)c2c1CCCC2	none (no result: TcdB inh, Mtb BioA inh)
C=CCc1c(C)nc(SC)nc1Nc1ccc(C(C)=O)cc1	Mtb BioA inh 54.2 (no result: TcdB inh)
COc1ccc(/C=N/N(Cc2ccccc2)c2ccccc2)cc1O	FadD28 FP inh 11.6
CCCOC(=O)C(=O)NNc1ccccc1	none (no result: Mtb BioA inh)
Cc1cc(C)c(C)c(S(=O)(=O)N2CCCCC2C(=O)O)c1C (stereo not given)	TcdB inh 15.0
CCOc1cc(Br)cc(C(c2c(C(=O)O)[nH]c3ccccc23)c2c(C(=O)O)[nH]c3ccccc23)c1O	FadD28 FP inh 32.5
C[C@@H]1CN([C@@H](C)CO)C(=O)c2c(c3ccccc3n2C)-c2ccccc2CO[C@@H]1CN(C)C	TcdB inh 20 (no result: Y pestis TopoI, BH1578 lux ind, FadD28 FP inh)
CSc1ccc(C(c2c(C(=O)O)[nH]c3ccccc23)c2c(C(=O)O)[nH]c3ccccc23)cc1	FadD28 FP inh 38.2
COc1cc2c(cc1OC)-c1cc3ccc4c(c3c[n+]1CC2)OCO4	none
C[C@H](CO)N1C[C@H](C)[C@@H](CN(C)C(=O)Nc2cccc3ccccc23)OCCCC[C@H](C)Oc2ccc(NS(=O)(=O)c3cccs3)cc2C1=O	none (no result: Y pestis TopoI, BH1578 lux ind, FadD28 FP inh)
CC1=NCCc2c1[nH]c1cc(O)ccc21	TcdB inh 42.2
CCOc1ccc(Nc2ccc(N)c(S(=O)(=O)O)c2)cc1	FadD28 FP inh 22.4
CN1C(=O)c2cc(NC(=O)Cc3cccs3)ccc2OC[C@@H]2O[C@@H](CC(=O)NCC3CCCCC3)CC[C@H]21	none (no result: Y pestis TopoI, BH1578 lux ind, FadD28 FP inh)
CC(C)Sc1nsc2nc(=O)c(/C=C3\C=Nc4ccccc43)c(N)n12	FadD28 FP inh 19.3
Cc1ccc2c(c1)/C(=C/c1ccccc1C)C(=O)N2	TcdB inh 11.7 (no result: FadD28 FP inh)
O=C(NCc1nc2ccccc2[nH]1)C1=C[C@@H](c2coc3ccccc3c2=O)C[C@@H](OCCCCO)O1	none (no result: Y pestis TopoI, BH1578 lux ind, FadD28 FP inh, Mtb BioA inh)
Cc1ccc(S(=O)(=O)N2CCCCC2C(=O)O)cc1 (stereo not given)	none (no result: Mtb BioA inh)
COC(=O)c1c(C(=O)OC)c(-c2ccc(OC)cc2)n2c1CS(=O)C2 (stereo not given)	none
CO[C@@H]1CN(C)C(=O)c2cc(NC(C)=O)ccc2OC[C@H](C)N(Cc2ccccn2)C[C@@H]1C	none (no result: Y pestis TopoI, BH1578 lux ind, FadD28 FP inh)
COc1cc(C(=O)Nc2scc(-c3ccccc3)c2C(=O)O)cc(OC)c1OC	TcdB inh 13.1
Cc1ccc(C(=O)Nc2scc(-c3ccccc3)c2C(=O)O)cc1	TcdB inh 12.0
C[C@@H]1CN([C@H](C)CO)C(=O)c2cccc(NC(=O)Nc3ccc4c(c3)OCO4)c2O[C@H]1CN(C)S(=O)(=O)c1cccs1	none (no result: Y pestis TopoI, BH1578 lux ind, FadD28 FP inh)
O=C(COc1ccc2cc(Br)ccc2c1Br)N1CCOCC1	Y pestis TopoI 53.1
C[C@H](CO)N1C[C@H](C)[C@@H](CN(C)C(=O)CC2CC2)Oc2ncc(C#C[C@@H](C)O)cc2C1=O	none (no result: Y pestis TopoI, BH1578 lux ind, FadD28 FP inh)
O=C(COc1ccc(Br)cc1)N1CCOCC1	none (no result: TcdB inh)
CC=Cc1ccc2n(c1=O)C[C@H]1[C@H](CO)[C@@H](C(=O)NCCc3ccncc3)[C@@H]2N1CCc1ccccc1 (mixture of isomers)	none (no result: Y pestis TopoI, BH1578 lux ind, FadD28 FP inh, Mtb BioA inh)
